Experiment [1] can be described thus: qHTS of pediatric cancer cell lines to identify multiple opportunities for drug repurposing: Primary screen for A673 cells (AID 1347092). Also: potency is read from the fitted curve at half-maximal effect; nearly all actives have a fitted effect of over 45% in size. The method in brief: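 Cell viability of A673 measured by CellTiter-Glo ATP luminescence after 48 hours compound exposure. Dilution series spanned 0.78 nM to 46 µM (MIPE, 11-point) or 0.59 nM to 46 µM (NPC, 8-point); bortezomib 2.3 uM positive control.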

Experiment [2] in a line: qHTS of pediatric cancer cell lines to identify multiple opportunities for drug repurposing: Primary screen for SK-N-MC cells (AID 1347093). Also: potency is read from the fitted curve at half-maximal effect. The method in brief: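 Metabolically active cells were quantified by ATP-dependent luminescence (CellTiter-Glo, 15 min at room temperature) following 48 h treatment. Cells had been plated at 500-1,000 per well and settled for 5 h beforehand.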

A short description of experiment [3]: qHTS of pediatric cancer cell lines to identify multiple opportunities for drug repurposing: Primary screen for BT-37 cells (AID 1347094). Also: potency is read from the fitted curve at half-maximal effect. In a few lines:
(§1)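 Viability was measured as metabolically active cells after 48 hours of treatment, read by CellTiter-Glo luminescence. Compounds were tested at multiple final concentrations, giving concentration-response curves.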

Experiment [4] is described as follows: qHTS of pediatric cancer cell lines to identify multiple opportunities for drug repurposing: Primary screen for NB-EBc1 cells (AID 1347095). Also: potency is read from the fitted curve at half-maximal effect. In a few lines: as §1
Experiment [5] can be described thus: qHTS of pediatric cancer cell lines to identify multiple opportunities for drug repurposing: Primary screen for Saos-2 cells (AID 1347097). Also: potency is read from the fitted curve at half-maximal effect; nearly all actives have a fitted effect of over 40% in size. In a few lines: as §1
Experiment [6] is described as follows: qHTS of pediatric cancer cell lines to identify multiple opportunities for drug repurposing: Primary screen for SK-N-SH cells (AID 1347098). Also: nearly all actives have a fitted effect of over 65% in size. Also: potency is read from the fitted curve at half-maximal effect. The method in brief:
(§2)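 Cells (500-1,000/well) rested 5 h, then received compounds for 48 h; metabolically active cells were measured by CellTiter-Glo luminescence. Final concentrations spanned up to 46 µM (MIPE, 11-point) or 0.59 nM-46 µM (NPC, 8-point) in primary screens, 11-point in follow-ups.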

The nature of experiment [7]: qHTS of pediatric cancer cell lines to identify multiple opportunities for drug repurposing: Primary screen for NB1643 cells (AID 1347099). Also: potency is read from the fitted curve at half-maximal effect; nearly all actives have a fitted effect of over 50% in size. The method in brief:
as §1

Experiment [8] in a line: qHTS of pediatric cancer cell lines to identify multiple opportunities for drug repurposing: Primary screen for LAN-5 cells (AID 1347100). Also: potency is read from the fitted curve at half-maximal effect. The method in brief:
(§3)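 Viability after 48 h compound treatment at 37C, 500-1,000 cells/well, read as ATP luminescence with CellTiter-Glo. Primary screens used 11-point (MIPE, 0.78 nM-46 µM) or 8-point (NPC, 0.59 nM-46 µM) final concentrations; follow-up screens used 11-point dilutions.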

A short description of experiment [9]: qHTS of pediatric cancer cell lines to identify multiple opportunities for drug repurposing: Primary screen for Rh18 cells (AID 1347102). Also: nearly all actives have a fitted effect of over 65% in size. Also: potency is read from the fitted curve at half-maximal effect. The method in brief: as §3
Experiment [10] can be described thus: qHTS of pediatric cancer cell lines to identify multiple opportunities for drug repurposing: Primary screen for OHS-50 cells (AID 1347103). Also: potency is read from the fitted curve at half-maximal effect; nearly all actives have a fitted effect of over 40% in size. In a few lines: as §2
Experiment [11] in a line: qHTS of pediatric cancer cell lines to identify multiple opportunities for drug repurposing: Primary screen for RD cells (AID 1347104). Also: potency is read from the fitted curve at half-maximal effect; nearly all actives have a fitted effect of over 55% in size. In a few lines: as §1
The nature of experiment [12]: qHTS of pediatric cancer cell lines to identify multiple opportunities for drug repurposing: Primary screen for control Hh wild type fibroblast cells (AID 1347106). Also: nearly all actives have a fitted effect of over 55% in size. Also: potency is read from the fitted curve at half-maximal effect. In a few lines:
as §3

A short description of experiment [13]: qHTS of pediatric cancer cell lines to identify multiple opportunities for drug repurposing: Primary screen for Rh30 cells (AID 1347107). Also: nearly all actives have a fitted effect of over 75% in size. Also: potency is read from the fitted curve at half-maximal effect. In a few lines: as §3
The nature of experiment [14]: qHTS of pediatric cancer cell lines to identify multiple opportunities for drug repurposing: Primary screen for Rh41 cells (AID 1347108). Also: potency is read from the fitted curve at half-maximal effect; nearly all actives have a fitted effect of over 70% in size. The method in brief:
as §1

The nature of experiment [15]: qHTS of pediatric cancer cell lines to identify multiple opportunities for drug repurposing: Primary screen for BT-12 cells (AID 1347101). Also: potency is read from the fitted curve at half-maximal effect; nearly all actives have a fitted effect of over 25% in size. The method in brief:
as §2

Experiment [16] can be described thus: qHTS of pediatric cancer cell lines to identify multiple opportunities for drug repurposing: Confirmatory screen for A673 cells (AID 1347110). Also: potency is read from the fitted curve at half-maximal effect; nearly all actives have a fitted effect of over 65% in size. In a few lines: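 Viability was read as ATP luminescence (CellTiter-Glo) after 48 h of compound exposure at 37 C in A673 cells seeded at 500-1,000/well. Titrations reached 46 uM final, with 11 points in the confirmatory screen. Concentration-response curves were fitted directly.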

A short description of experiment [17]: qHTS of pediatric cancer cell lines to identify multiple opportunities for drug repurposing: Confirmatory screen for SK-N-MC cells (AID 1347111).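 Also: potency is read from the fitted curve at half-maximal effect; cells exposed to compound for 48 h before the readout; nearly all actives have a fitted effect of over 70% in size.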 The method in brief: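 SK-N-MC cells at 500-1,000 cells/well in growth media were pre-incubated 5 h, then exposed to compounds at 11-point dilutions for 48 h at 37 degrees C, 5% CO2. Viability was read as CellTiter-Glo luminescence.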

Experiment [18] in a line: qHTS of pediatric cancer cell lines to identify multiple opportunities for drug repurposing: Primary screen for MG 63 (6-TG R) cells (AID 1347105). Also: potency is read from the fitted curve at half-maximal effect; nearly all actives have a fitted effect of over 50% in size. In a few lines: as §1
A short description of experiment [19]: qHTS of pediatric cancer cell lines to identify multiple opportunities for drug repurposing: Confirmatory screen for NB1643 cells (AID 1347109). Also: potency is read from the fitted curve at half-maximal effect; nearly all actives have a fitted effect of over 45% in size. The method in brief:
as §3

Experiment [20] can be described thus: qHTS of pediatric cancer cell lines to identify multiple opportunities for drug repurposing: Primary screen for U-2 OS cells (AID 1347096). Also: nearly all actives have a fitted effect of over 50% in size. In a few lines:
as §3

Records with an inconclusive call do not appear. Calls of active or inactive are those of the source. Calls follow the shape of the dose curve; as a rule, active = well fitted curve in the direction sought with a large enough effect; inconclusive = small, poorly fitted or top-dose-only effect, or another doubt; inactive = no such curve, though single readings can be large; an effect the other way counts as inactive or inconclusive.

For the compound `CN1CCc2c(c3ccccc3n2Cc2ccc(C(=O)NO)cc2)C1`, the Potency is 5900 nM (active) in experiment [1]; 2960 nM (active) in [2]; 30600 nM (active) in experiment [3]; 20900 nM (active) in experiment [4]; 18700 nM (active) in [5]; 24100 nM (active) in experiment [6]. Also, the Potency in experiment [7] is 16600 nM (active); in experiment [8], 16600 nM (active); in experiment [9], 18700 nM (active); in [10], 13700 nM (active); in experiment [11], 16600 nM (active); in experiment [13], 20900 nM (active). Further, the Potency in experiment [14] is 13200 nM (active). Moreover, in [12], the Potency result was “inactive”.
With `COc1ccc(C=Cc2cc(OC)c(OC)c(OC)c2)cc1NC(=O)[C@H](N)CO`, the Potency in [1] was 9.3 nM (active); in experiment [2], 11.8 nM (active); in experiment [3], 17.2 nM (active); in [4] it was 1 nM (active); in experiment [5] it was 10.5 nM (active); in experiment [8] it was 13.2 nM (active). For the same compound, the Potency in experiment [15] was 8.6 nM (active); in [10], 13.7 nM (active); in [11] it was 6.6 nM (active); in experiment [16] it was 104 nM (active); in experiment [17], 117 nM (active). The Potency entry in [6], in experiment [9] and in [13] was “inactive” throughout.
Take `Cc1ncc(-c2ccnc(Nc3ccc(S(C)(=O)=O)cc3)n2)n1C(C)C`: the Potency was 935 nM (active) in [1]; 2350 nM (active) in [2]; 6110 nM (active) in experiment [3]; 2350 nM (active) in experiment [4]; 3720 nM (active) in experiment [5]; 2350 nM (active) in experiment [7]. Moreover, the Potency in experiment [15] is 3850 nM (active); in experiment [10], 3850 nM (active); in [11], 6620 nM (active); in [14] it was 5900 nM (active). In addition, the Potency result in experiment [12] and in [13] was “inactive” in each case.
Consider `C[C@]12CC[C@@H]3c4ccc(O)cc4CC[C@H]3[C@H]1CC[C@H]2O`, for which the Potency in experiment [1] was 2960 nM (active); in experiment [2], 10500 nM (active); in [3] it was 27300 nM (active); in experiment [4], 9350 nM (active); in [5], 16600 nM (active); in experiment [7], 4180 nM (active). Further, the Potency in experiment [8] is 9350 nM (active); in [10], 24300 nM (active); in experiment [11], 10500 nM (active). In [12], the Potency result is “inactive”.
Consider `CC(C)[C@H](CO)Nc1nc(Nc2cccc(Cl)c2)c2ncn(C(C)C)c2n1`, for which the Potency in experiment [1] was 14800 nM (active); in experiment [2] it was 1320 nM (active); in experiment [3], 21700 nM (active); in experiment [4], 18700 nM (active); in experiment [5], 9350 nM (active); in experiment [6], 21500 nM (active). In addition, the Potency is 2960 nM (active) in experiment [7]; 11800 nM (active) in experiment [8]; 13700 nM (active) in experiment [10]; 18700 nM (active) in [11]; 2960 nM (active) in [18]; 11800 nM (active) in [14]. The Potency result in experiment [12] was “inactive”.
`C=CC(=O)Nc1cccc(Nc2nc(NC3CCC(N(C)C)CC3)nc3c2ncn3C(C)C)c1` (stereo unspecified): the Potency in experiment [1] is 11.8 nM (active); in [2] it was 4.2 nM (active); in experiment [3], 96.8 nM (active); in experiment [4], 166 nM (active); in experiment [5] it was 833 nM (active); in experiment [6], 136 nM (active). Further, the Potency in experiment [7] was 33.2 nM (active); in experiment [8], 14.8 nM (active); in experiment [9] it was 418 nM (active); in experiment [10], 38.5 nM (active); in experiment [11], 83.3 nM (active); in [18], 469 nM (active). Further, the Potency is 2350 nM (active) in experiment [12]; 20.9 nM (active) in [14]; 414 nM (active) in experiment [19]; 737 nM (active) in experiment [16]; 2610 nM (active) in experiment [17]. Besides, the Potency entry in experiment [13] was “inactive”.
With `O=C1NCCc2[nH]c(-c3ccncc3)cc21`, the Potency in experiment [1] was 1180 nM (active); in [2], 4180 nM (active); in experiment [3] it was 3060 nM (active); in experiment [4] it was 2090 nM (active); in experiment [5], 4180 nM (active); in experiment [15], 2430 nM (active). Moreover, the Potency was 2430 nM (active) in [10]; 6620 nM (active) in experiment [11]; 2350 nM (active) in experiment [14]; 2080 nM (active) in experiment [16]; 7370 nM (active) in [17]. In addition, the Potency result in [12] and in experiment [13] was “inactive” each time.
With `CC(C)Oc1ccc(C(=O)N[C@H](CNC(=O)CN(C)C)Cc2ccc(-c3cn4cccc([C@H](C)O)c4n3)cc2)cc1Cl`, the Potency in experiment [1] was 148 nM (active); in experiment [2], 148 nM (active); in experiment [4], 372 nM (active); in [5], 332 nM (active); in experiment [6] it was 15200 nM (active); in experiment [8], 1050 nM (active). Also, the Potency in experiment [10] was 2430 nM (active); in experiment [14], 1180 nM (active). Further, the Potency entry in [20] and in experiment [12] was “inactive” in each case.
For `O=C(Nc1cccc(Nc2ncc(Br)c(NCCc3cnc[nH]3)n2)c1)N1CCCC1`, the Potency in [1] is 11800 nM (active); in [2] it was 332 nM (active); in experiment [3] it was 21700 nM (active); in experiment [5], 1050 nM (active); in experiment [6], 13600 nM (active); in experiment [8], 118 nM (active). Moreover, the Potency is 9350 nM (active) in [9]; 17200 nM (active) in [10]; 16600 nM (active) in experiment [11]; 14800 nM (active) in experiment [18]; 9350 nM (active) in experiment [14]. For the same compound, in experiment [20], the Potency entry was “inactive”.

The record behind these values is PubChem BioAssay (NCATS).
